{"source": "ChEMBL document CHEMBL3988442", "about": "“University of Dundee, Small-Polar-MMV Screening Library” (2021)", "data": [{"biological_target": "AMP-activated protein kinase, AMPK (Homo sapiens) (UniProt P54646+O43741+P54619+Q9UGJ0+Q9Y478+Q13131+Q9UGI9)", "assay": "AMP-dependent Kinase enzyme assay. An in vitro enzyme assay that detects ADP turnover that is directly proportional to AMPK activity. This uses naive AMPK that is activated during the assay with MK-8722", "assay_type": "functional", "set-up": "scale not given: direction of the effect not stated beside the values", "conditions": "30 µM", "units": {"Percent Effect": "%"}, "values": [{"smiles": "c1nn(C2CCCCC2)cc1-c1cncn1CCCN1CCCCC1", "Percent Effect": 1.56}, {"smiles": "O=C1OCCN1Cc1nc(C2(c3ccc(F)cc3)CCOC2)no1", "note": "(centres undefined)", "Percent Effect": 8.23}, {"smiles": "CCC(=O)c1cccc(S(=O)(=O)NC(C)C#N)c1", "note": "(centres undefined)", "Percent Effect": -2.44}, {"smiles": "Cn1nc2c(c1NC(=O)c1ccc(Cl)s1)CCC2", "Percent Effect": 0.899}, {"smiles": "Cc1cc(C)n(CCN2CCC(N(C)Cc3nnc(C)n3C)C2)n1", "note": "(centres undefined)", "Percent Effect": 3.54}, {"smiles": "Cc1cc(CNCC2(O)CCOCC2)ccc1F", "Percent Effect": -5.64}, {"smiles": "c1ccc2oc(N3CCC(c4nncn4C4CC4)CC3)nc2c1", "Percent Effect": 8.44}, {"smiles": "COc1ccc(C)nc1NC(=O)Cc1c(C)nn(C)c1C", "Percent Effect": 2.12}, {"smiles": "Cc1ncn(CCNC(=O)Nc2ccccc2)c(=O)c1C", "Percent Effect": -8.41}, {"smiles": "CC(=O)c1cccc(OC(C)C(=O)Nc2cnn(CCN(C)C)c2)c1", "note": "(centres undefined)", "Percent Effect": -0.8}, {"smiles": "CCn1cc(S(=O)(=O)Nc2ccc3[nH]c(C4CCC4)nc3c2)cn1", "Percent Effect": 2.5}, {"smiles": "CCc1n[nH]c(C(=O)NCCn2ccnc2C)c1C", "Percent Effect": -2.67}, {"smiles": "COC(=O)C1CCN(C(=O)Cn2nc(C)nc2-c2ccccc2)CC1", "Percent Effect": -7.76}, {"smiles": "CN(C)CC1(O)CCCN(C(=O)Cn2ccc3ccccc32)CC1", "note": "(centres undefined)", "Percent Effect": -8.54}, {"smiles": "CC(CC(=O)c1ccccc1)NC(=O)c1ccon1", "note": "(centres undefined)", "Percent Effect": 8.5}, {"smiles": "CC(C)c1nccc(CN(C)Cc2cnn(-c3ccccc3)c2)n1", "Percent Effect": -5.06}, {"smiles": "CCCOc1cc(CNC(=O)Nc2cccc(C(C)=O)c2)ccn1", "Percent Effect": -3.21}, {"smiles": "CNC(=O)c1ccnc(CC2COc3c(cccc3OC)C2)c1", "note": "(centres undefined)", "Percent Effect": 7.88}, {"smiles": "CCOC(=O)NC1CCCN(c2cncc(Br)c2)C1", "note": "(centres undefined)", "Percent Effect": 15.7}]}]}
